# Shown are actives, neighbours in structure and some others; about 21% of the full set was active somewhere.
# Shiga toxin inh: inhibitors of Shiga toxin in Vero cells | Vero cells, Shiga toxin protein synthesis inhibition reporter | inhibition, % at 38.7 µM | actives 9.2% (n = 290,000) | AID 2315; in the data active = inhibition mostly above about 28%, no sharp cut-off; inactive = mostly below about 43%
# Pf growth 96h: P. falciparum growth inhibition at 96 hour, primary screen for plastid delayed-death inhibitors; P. falciparum luciferase reporter growth, 96 h; actives 6.9% (n = 320,000); Potency, µM (doses to about 28.7 µM), actives largely listed as inhibitors
#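 Readout is luminescence from an integrated firefly luciferase in P. falciparum. Red cells, 2% hematocrit and 0.05% parasitemia final, were cultured with compound through two parasite generations (96 hours) at 37 C, 5% CO2.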
# Cycloheximide cs: counter-screen for Shiga toxin inhibitors: cycloheximide protein synthesis inhibition; max response, %; cell reporter, cycloheximide protein synthesis inhibition counterscreen; actives 12% (n = 300,000); AID 2314; in the data active = max response mostly above about 13%, no sharp cut-off; inactive = mostly below about 14%; note: read at 38.3 µM for the half of the compounds with a filed dose
# Pf growth 48h: P. falciparum growth inhibition at 48 hours (one generation). P. falciparum luciferase growth in erythrocytes, 48 h. Potency, µM (doses to about 28.7 µM), hits mostly inhibitors. actives 5.9% (n = 310,000). AID 504832
#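 First compound was added to culture medium, then infected red cells at 0.1% parasitemia and 2% hematocrit (final). After incubation at 37 C under 5% CO2, luciferase detection reagent was dispensed and light output recorded.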
# A number is an active result; 0 = inactive; ? = inconclusive; - = no result given; + = active, no number; ! = not confirmed by another sample; [ ] = dose if it differs, or a comment. Unless noted, calls come from the whole dose curve; as a rule, active = well fitted inhibition curve with a large enough effect; inconclusive = small, poorly fitted or top-dose-only effect, or another doubt; inactive = no such curve, though single readings can be large or run the other way.
SMILES,Shiga toxin inh,Pf growth 96h,Cycloheximide cs,Pf growth 48h
O=C(NNC(=O)c1ccccc1O)c1ccc(Cl)c(S(=O)(=O)N2CCCCC2)c1,-,0,-,0
O=C(Nc1ccccc1F)NC1CCCc2ccccc21 (stereo unspecified),34,?,0,?
CSc1nsc(SCC(=O)Nc2ccc(OC(C)=O)cc2)n1,0,0,27,0
O=C(O)c1ccc(N/N=C/c2cc3c(cc2[N+](=O)[O-])OCO3)cc1,42,0,0,0
CCOC(=O)C(C)Sc1nc(-c2ccccc2)nc2ccccc12 (stereo unspecified),0,0,0,?
Cc1nc2ccc(S(=O)(=O)NCC(=O)N3CCCC(C)C3)cc2s1 (stereo unspecified),0,?,0,0
O=C(N/C(=C/c1cccnc1)C(=O)N1CCOCC1)c1ccccc1Br,0,0,0,0
CCOC(=O)c1ccc(NC(=S)NCCc2ccc(OC)c(OC)c2)cc1,0,10µM,0,?
CCCCn1c(C2CCCCC2)nc2cc3[nH]c(=O)c(C(C)C)nc3cc21,0,9.3µM,0,0
COc1ccc(-c2cc(=O)c3c(OC)c(OC)c(OC)cc3o2)cc1OC,0,-,0,-
CC(C)(C)NC(=O)C(c1ccncc1)N(C(=O)Cn1nnc(-c2cccs2)n1)C1CCCCC1 (stereo unspecified),0,0,0,9.3µM
Cc1c(Br)c([N+](=O)[O-])nn1CC(=O)Nc1cccc2nonc12,0,0,0,?
COc1ccc(N=C2SCC(=O)N2c2ccc(OC)cc2)cc1,0,?,0,-
COC(=O)c1csc(C(=O)c2c[nH]c3ccccc23)n1,42!,-,23!,-
COc1ccccc1-n1c(SCC(N)=O)nnc1-c1ccccc1,0,1.7µM,0,0
Cc1cc(C)cc(NC(=O)c2nnn(Cc3cc(C)ccc3C)c2N)c1,0,10µM,0,?
Cc1onc(-c2ccccc2Cl)c1C(=O)N1CCN(c2ncccn2)CC1,0,0,0,0
CCOc1ccc(C(=O)C(CCC(CN(C)C)C(=O)c2ccc(OCC)cc2)CN(C)C)cc1 (stereo unspecified),0,?,0,?
COc1cc(C(=O)Nc2ccc3c(c2)OCO3)c([N+](=O)[O-])cc1OC,0,0,0,0
O=C(O)c1cc(-c2ccccc2Cl)n[nH]1,0,-,0,-
COc1ccc(-c2cc(C(F)(F)F)n3ncc(C(=O)N4CCc5ccccc5C4)c3n2)cc1,0,0,0,9.3µM
Cn1c(NCc2cccs2)nc2ccccc21,57,0,33,0
COc1ccc(CCN(C(=O)C(F)(F)F)C(C(=O)NC2CCCCC2)c2ccc(C)s2)cc1OC (stereo unspecified),0,?,0,4.1µM
CC(=O)Nc1ccc(SC(C)C(=O)NC2CCCC2)cc1 (stereo unspecified),0,0,0,0
CCOC(=O)c1cnc2cc(-c3ccc(Cl)cc3)nn2c1N,0,0,27,0
SMILES,Shiga toxin inh,Pf growth 96h,Cycloheximide cs,Pf growth 48h
Cc1ccc(C(O)P(=O)(OCc2ccccc2)c2ccc(N(C)C)cc2)cc1 (stereo unspecified),0,0,0,0
Cn1c(-c2ccccc2)cnc1SCc1nc2ccccc2c(=O)[nH]1,114,2.3µM,27,0
Cc1noc(C)c1CSCC(=O)N1CCN(c2ccc([N+](=O)[O-])cc2)CC1,0,11.7µM,0,-
O=C(COC(=O)C1CC2CCCC(C1)C2=O)NNC(=O)c1ccc([N+](=O)[O-])cc1 (stereo unspecified),-,0,-,0
Cc1nn(CC(=O)N2CCCCCC2)c(=O)c2cc3occc3n12,0,?,0,0
O=[N+]([O-])c1cccc(-c2ccc(/C=N/NC(=S)Nc3cccc(F)c3)o2)c1,0,?,0,?
O=C(COc1ccccc1-c1ccccc1)NCc1cccc(Cl)c1,0,13µM,0,?
O=C(NNc1ccc([N+](=O)[O-])cc1)c1ccccc1F,0,0,25.1,0
COc1ccc(-c2oc3ccccc3c(=O)c2OCC(=O)O)cc1,0,?,0,0
Cc1cc(=O)[nH]c(SCn2nnc3ccccc3c2=O)n1,0,0,0,-
CCCC1CCC(C(=O)Nn2cnc3ccccc3c2=O)CC1 (stereo unspecified),0,2.08µM,0,0
COc1cccc(N2CCN(C(=O)c3cccnc3)CC2)c1,0,-,0,0
COc1cc(NC(=O)C/C(C)=N/NC(=O)C(OC)c2ccccc2)c(OC)cc1Cl (stereo unspecified),0,0,0,0
CCOc1cc(/C=N\Nc2nc(Nc3ccccc3)nc(N3CCOCC3)n2)ccc1OC(=O)c1ccco1,0,0,20,?
CC(C)c1nc(SCC(=O)Nc2ccc(C(=O)O)cc2)c2c3c(sc2n1)CCCC3,0,0,0,0
Cc1ccc(CC(=O)NCc2ccc3c(c2)OCO3)cc1,0,0,0,0
CN(c1ccc(C(=O)NCc2ccco2)cc1)S(C)(=O)=O,0,-,0,0
C=CCOC(=O)C1=C(C)NC(SCC(N)=O)=C(C#N)C1c1ccc(C)cc1 (stereo unspecified),0,?,0,0
Cc1nc(C)c(-c2ccc(SCC(=O)Nc3ccccc3)nn2)s1,0,?,0,0
CC(=O)Nc1ccc(OCC(O)Cn2c3ccccc3c3ccccc32)cc1 (stereo unspecified),0,0,0,?
Cc1cccc(C)c1NC(=O)c1c[nH]c2ccccc12,74,0,16,0
O=C(Cc1ccccc1)NN1C(=O)c2ccccc2C1=O,0,0,0,0
CCOC(=O)C1C(=O)OC(C)(C)C1C(CC)C(=O)c1c(C)cc(C)cc1C (stereo unspecified),0,?,0,?
O=c1[nH]c2ccccc2n2c(=S)[nH]nc12,0,0,0,0
CCC(C)c1ccc(NC(=S)NCc2cccs2)cc1 (stereo unspecified),76.5,0,22.8,0
SMILES,Shiga toxin inh,Pf growth 96h,Cycloheximide cs,Pf growth 48h
O=C(NCCN1CCOCC1)c1cc([N+](=O)[O-])cc([N+](=O)[O-])c1,-,0,0,0
CCN(CC)CCN1C(=O)C(=O)/C(=C(/O)c2cccc(OC)c2)C1c1ccccn1 (stereo unspecified),0,11.7µM,15.2,?
COc1ccnc(Oc2ccccc2)c1C(=O)N/C=N/OCc1ccccc1F,0,0,0,0
CCCN1CCC(=O)N([C@H](CSc2ccccc2)CC(C)C)CC1,42,?,45,0
Cc1ccc(-n2nc3ccc(NC(=O)c4ccco4)cc3n2)cc1,51,0,38,-
Cc1cc(C)c(NC(=O)Cn2nnc(C(=O)NCc3ccc4c(c3)OCO4)c2N)c(C)c1,0,15µM,0,0
O=C(NCc1ccncc1)Nc1ccc2c(c1)OCO2,40.5,?,25.6,0
CC1CCN(C(=S)c2ccc(N(C)C)cc2)CC1,62,0[5.75 µM],0,0
CN(C(=O)CCCN1C(=O)c2ccccc2C1=O)C1CCCCC1,-,0,-,?
CCOc1ccc(NC(=NCc2ccc3c(c2)OCO3)SC2CC(=O)N(c3ccc(OCC)cc3)C2=O)cc1 (stereo unspecified),+,3.7µM,63,?
CCc1ccc(-n2cnc3cc(C(=O)NCC(OC)OC)ccc32)cc1,0,0,0,?
